# Source: publication PMC5540273 (PLoS ONE, 2017)
# Experiments:
# Settings in all cases: concentration: 1 μM,replicates: in singlicate; n = 1
# [1] = system: JAK1(JH2domain-pseudokinase)
# [2] = system: JAK2(JH1domain-catalytic)
# [3] = system: JAK3(JH1domain-catalytic)
# JNK1 = system: T1, JNK1
# T1 construct: gene MAPK8
# JNK2 = system: T2, JNK2
# T2 construct: gene MAPK9
# JNK3 = system: T3, JNK3
# T3 construct: gene MAPK10
# KIT-autoinhibited = system: KIT-autoinhibited
# KIT = system: KIT
# LATS1 = system: LATS1
# LATS2 = system: LATS2
# 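Further: KINOMEscan kinase panel screen.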
Structure (SMILES),%Inh [1],%Inh [2],%Inh [3],%Inh (JNK1),%Inh (JNK2),%Inh (JNK3),%Inh (KIT-autoinhibited),%Inh (KIT),%Inh (LATS1),%Inh (LATS2)
Cn1ccc2ncnc(Oc3ccc(NC(=O)Nc4cncc(C(F)(F)F)c4)c(Cl)c3)c21,0%,0%,0%,0%,0%,0%,17%,99.9%,0%,0%
c1ccc(Oc2ccc(Nc3ccnc4ccc(-c5ccccn5)cc34)cc2)cc1 [GW407034],0%,22%,0%,20%,16%,18%,0%,45%,1%,0%
O=C(NCC1CC1)c1ccc(-c2cc(C(=O)NC3CC3)ccc2F)cc1 [GW810445],0%,12%,0%,0%,0%,0%,0%,0%,0%,0%
O=C(Nc1ccc(Oc2ccc3nc(NC(=O)C4CC4)cn3n2)c(F)c1)c1cccn(-c2ccccc2)c1=O,0%,0%,0%,0%,0%,0%,0%,100%,0%,0%
Nc1nccc(-c2ccc3c(N)n[nH]c3c2)n1 [GSK1034945],29%,17%,14%,20%,10%,0%,0%,6%,0%,0%
CC(C)c1nc(-c2cccc(NS(=O)(=O)c3ccccc3)c2)c(-c2ccnc(Nc3ccc4c(c3)CN(C)CC4)n2)s1 [GSK1649598],0%,20%,75%,84%,87%,94%,21%,99.9%,6%,27%
CC(=O)c1c(-c2ccncc2)[nH]c(-c2ccncc2)c1C [GW493036],0%,20%,0%,25%,8%,11%,0%,0%,7%,4%
COc1cccc(C2=C(Nc3cccc(Cl)c3)C(=O)NC2=O)c1 [SB-341556],0%,45%,92.9%,25%,44%,32%,0%,14%,0%,0%
COC(=O)Nc1nc2cc(Oc3ccc(NC(=O)Nc4cc(C(F)(F)F)ccc4Cl)cc3)ccc2[nH]1.Cl [GW697465],0%,25%,0%,20%,61%,8%,0%,100%,100%,0%
CS(=O)(=O)Nc1ccc(-c2ccnc3[nH]ccc23)cc1 [GSK993273],9%,97.7%,97.1%,49%,27%,28%,0%,59%,42%,82%
CC(C(=O)NC1CCN(c2ccnc(Nc3ccc(F)cc3)n2)C1)c1ccc(Cl)cc1 (centres unmarked) [GSK1379713],0%,7%,0%,2%,0%,0%,0%,10%,0%,0%
O=C(Nc1cccc(C(F)(F)F)c1)c1cccc(Oc2ccc3nccn3n2)c1,10%,30%,8%,21%,0%,10%,44%,99.9%,0%,0%
CS(=O)(=O)c1cccc(CNc2nc(Nc3ccc4c(c3)[C@@H]3C[C@@H]4CNC3=O)ncc2C(F)(F)F)c1,91.1%,98.4%,100%,38%,30%,46%,39%,42%,24%,45%
CN1CCN(CCNc2nc3cc(Oc4ccc(NC(=O)Nc5cc(C(F)(F)F)ccc5F)cc4)ccc3[nH]2)CC1.Cl.Cl [GW768504],15%,5%,0%,0%,0%,0%,4%,99.8%,0%,0%
FC(F)(F)c1cc(Br)cc(Nc2nccc(-c3cnn4ncccc34)n2)c1 [GW810578],80%,0%,0%,0%,5%,1%,63%,100%,0%,6%
C[C@@H]1CNc2c(sc3ccc4nc(-c5ccncc5)ccc4c23)C(=O)N1,64%,0%,78%,0%,0%,0%,7%,34%,0%,24%
C[C@@H](Oc1cc(-n2cnc3cc(-c4ccncc4)ccc32)sc1C(N)=O)c1ccccc1Cl [GSK479719],0%,58%,48%,7%,10%,11%,0%,64%,10%,0%
